Measurements as given in ChEMBL document CHEMBL3988442, “University of Dundee, Small-Polar-MMV Screening Library” (2021).
For some of these results: Results with a measured potency or affinity are listed apart.

Experiments:
Design in all cases: scale not given: direction of the effect not stated beside the values
[1] = biological target: Protein translocase subunit SecA (Escherichia coli (strain K12)) (UniProt P10408); test: Assay to Identify E. coli SecA ATPase Inhibitors; format: functional; settings: 30 µM
[2] = biological target: T1, Ubiquitin-activating enzyme e1, putative (Leishmania donovani (strain BPK282A1)) (UniProt E9BSI1); test: Leishmania donovani Ubiquitin Activating Enzyme (LdE1); format: functional; settings: 30 µM
T1 sequence (whole entry): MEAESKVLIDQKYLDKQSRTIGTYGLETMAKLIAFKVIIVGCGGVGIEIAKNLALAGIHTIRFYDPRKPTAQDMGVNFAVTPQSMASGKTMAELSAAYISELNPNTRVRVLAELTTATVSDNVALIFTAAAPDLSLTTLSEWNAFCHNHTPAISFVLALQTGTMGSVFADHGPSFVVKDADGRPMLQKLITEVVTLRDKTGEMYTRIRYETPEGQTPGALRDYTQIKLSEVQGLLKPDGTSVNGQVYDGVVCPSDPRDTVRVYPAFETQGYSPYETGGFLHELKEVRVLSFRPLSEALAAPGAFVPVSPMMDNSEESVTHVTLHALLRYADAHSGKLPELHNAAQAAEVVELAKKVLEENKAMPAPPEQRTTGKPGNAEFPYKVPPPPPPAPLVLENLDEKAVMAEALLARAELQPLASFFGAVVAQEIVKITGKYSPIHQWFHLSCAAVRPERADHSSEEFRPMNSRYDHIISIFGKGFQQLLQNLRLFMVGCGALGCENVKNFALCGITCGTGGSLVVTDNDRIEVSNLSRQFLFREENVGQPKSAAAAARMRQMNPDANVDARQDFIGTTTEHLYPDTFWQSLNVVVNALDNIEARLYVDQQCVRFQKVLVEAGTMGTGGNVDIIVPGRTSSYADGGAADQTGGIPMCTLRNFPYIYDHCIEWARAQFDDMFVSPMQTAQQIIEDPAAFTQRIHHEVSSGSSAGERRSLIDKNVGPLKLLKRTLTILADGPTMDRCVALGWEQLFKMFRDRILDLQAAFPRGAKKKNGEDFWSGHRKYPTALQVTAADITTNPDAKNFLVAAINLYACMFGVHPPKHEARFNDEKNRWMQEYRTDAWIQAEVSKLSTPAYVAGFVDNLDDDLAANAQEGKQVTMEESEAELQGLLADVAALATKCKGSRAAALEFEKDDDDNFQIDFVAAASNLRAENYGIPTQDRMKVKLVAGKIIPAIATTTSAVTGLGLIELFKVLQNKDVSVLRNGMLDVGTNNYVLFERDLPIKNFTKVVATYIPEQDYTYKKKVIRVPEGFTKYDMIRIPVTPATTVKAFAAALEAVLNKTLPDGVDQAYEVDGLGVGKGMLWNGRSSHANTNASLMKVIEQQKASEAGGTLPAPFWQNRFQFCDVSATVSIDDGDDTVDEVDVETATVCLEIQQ

[3] = biological target: AMP-activated protein kinase, AMPK (Homo sapiens) (UniProt P54646+O43741+P54619+Q9UGJ0+Q9Y478+Q13131+Q9UGI9); test: AMP-dependent Kinase enzyme assay. An in vitro enzyme assay that detects ADP turnover that is directly proportional to AMPK activity. This uses naive AMPK that is activated during the assay with MK-8722; format: functional; settings: 30 µM
[4] = biological target: Sialic acid-binding Ig-like lectin 9 (Homo sapiens) (UniProt Q9Y336); test: Hs-Siglec9 ALPHAscreen SOP 20170721; settings: 10 µM
Trypanosoma cruzi = test: Trypanosoma cruzi phosphomannomutase and mannose-1-phosphate guanylyltransferase assay; format: functional; settings: 10 µM
[5] = biological target: T2, Arginase-2, mitochondrial (Homo sapiens) (UniProt P78540); test: in vitro enzyme assay to detect the production of urea directly proportional to the activity of Arginase II; format: functional; settings: 33.3 µM; also: in the data most compounds retested in dose-response had high values
T2 sequence (whole entry): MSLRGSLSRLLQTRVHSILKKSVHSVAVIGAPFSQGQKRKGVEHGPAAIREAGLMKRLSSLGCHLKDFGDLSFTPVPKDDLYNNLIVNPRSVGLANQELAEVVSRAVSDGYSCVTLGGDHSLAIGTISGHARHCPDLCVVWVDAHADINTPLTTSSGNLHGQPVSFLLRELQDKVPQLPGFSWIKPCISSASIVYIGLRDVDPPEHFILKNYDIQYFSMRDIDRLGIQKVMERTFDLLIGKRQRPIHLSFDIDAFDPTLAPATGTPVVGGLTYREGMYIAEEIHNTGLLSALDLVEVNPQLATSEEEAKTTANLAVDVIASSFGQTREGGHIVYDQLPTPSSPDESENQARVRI

[6] = biological target: T3, Proteasome subunit beta (Trypanosoma cruzi) (UniProt O96673); test: Trypanosoma cruzi proteasome chymotrypsin-like activity (TcProtChymo) assay.; also: in the data most compounds retested in dose-response had high values; format: functional; settings: 9.37 µM
T3 sequence (whole entry): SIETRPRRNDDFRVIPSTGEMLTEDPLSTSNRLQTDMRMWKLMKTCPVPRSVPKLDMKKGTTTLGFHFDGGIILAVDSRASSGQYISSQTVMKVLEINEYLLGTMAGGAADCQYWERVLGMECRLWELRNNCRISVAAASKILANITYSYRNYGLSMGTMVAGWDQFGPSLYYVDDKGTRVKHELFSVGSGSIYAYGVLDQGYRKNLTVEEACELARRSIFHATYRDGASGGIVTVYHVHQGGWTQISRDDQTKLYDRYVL

Homo sapiens = species: Homo sapiens; test: To identify inhibition of the IFN signalling (Jak-Stat) pathway via expression of an eGFP reporter gene under the control of an IFN-stimulated response element (ISRE) containing MxA promoter.; format: functional; settings: 30 µM
[7] = biological target: T4, Tyrosyl-tRNA synthetase, putative (Trypanosoma cruzi (strain CL Brener)) (UniProt Q4DSP6); test: Trypanosoma cruzi tyrosyl tRNA synthetase (TcYRS) _High Tyrosine SOP; format: functional; settings: 30 µM; also: in the data most compounds retested in dose-response had high values
T4 sequence (whole entry): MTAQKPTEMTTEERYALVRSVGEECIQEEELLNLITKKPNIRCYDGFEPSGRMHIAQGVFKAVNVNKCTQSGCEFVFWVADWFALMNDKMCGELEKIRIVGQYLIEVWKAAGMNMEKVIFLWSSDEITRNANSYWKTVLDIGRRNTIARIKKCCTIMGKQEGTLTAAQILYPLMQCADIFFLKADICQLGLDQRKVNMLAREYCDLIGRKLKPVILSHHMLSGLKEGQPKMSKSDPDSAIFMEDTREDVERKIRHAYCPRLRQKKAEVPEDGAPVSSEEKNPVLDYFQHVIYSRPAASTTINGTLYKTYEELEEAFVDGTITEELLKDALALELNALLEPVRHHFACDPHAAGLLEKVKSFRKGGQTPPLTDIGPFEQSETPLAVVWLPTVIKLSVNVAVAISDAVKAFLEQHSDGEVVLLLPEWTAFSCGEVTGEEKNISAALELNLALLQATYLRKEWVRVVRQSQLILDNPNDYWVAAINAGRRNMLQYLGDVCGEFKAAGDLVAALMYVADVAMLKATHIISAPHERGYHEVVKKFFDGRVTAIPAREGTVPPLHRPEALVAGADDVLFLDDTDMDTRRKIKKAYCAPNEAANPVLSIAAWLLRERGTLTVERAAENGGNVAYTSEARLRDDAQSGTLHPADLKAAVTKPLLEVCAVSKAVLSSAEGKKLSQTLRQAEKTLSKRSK

[8] = biological target: T4, Tyrosyl-tRNA synthetase, putative (Trypanosoma cruzi (strain CL Brener)); test: Trypanosoma cruzi tyrosyl tRNA synthetase (TcYRS) SOP; format: functional; settings: 30 µM
[9] = biological target: Chromo domain-containing protein 1 (Saccharomyces cerevisiae (strain ATCC 204508 / S288c) (Baker's yeast)) (UniProt P32657); test: ScCHD-1 Enzyme Inhibition Assay; format: functional; settings: 30 µM; also: in the data most compounds retested in dose-response had high values
Chromo domain-containing protein 1 (Saccharomyces cerevisiae (strain ATCC 204508 / S288c) (Baker's yeast)), sequence (P32657 whole entry, the tested form may be a part): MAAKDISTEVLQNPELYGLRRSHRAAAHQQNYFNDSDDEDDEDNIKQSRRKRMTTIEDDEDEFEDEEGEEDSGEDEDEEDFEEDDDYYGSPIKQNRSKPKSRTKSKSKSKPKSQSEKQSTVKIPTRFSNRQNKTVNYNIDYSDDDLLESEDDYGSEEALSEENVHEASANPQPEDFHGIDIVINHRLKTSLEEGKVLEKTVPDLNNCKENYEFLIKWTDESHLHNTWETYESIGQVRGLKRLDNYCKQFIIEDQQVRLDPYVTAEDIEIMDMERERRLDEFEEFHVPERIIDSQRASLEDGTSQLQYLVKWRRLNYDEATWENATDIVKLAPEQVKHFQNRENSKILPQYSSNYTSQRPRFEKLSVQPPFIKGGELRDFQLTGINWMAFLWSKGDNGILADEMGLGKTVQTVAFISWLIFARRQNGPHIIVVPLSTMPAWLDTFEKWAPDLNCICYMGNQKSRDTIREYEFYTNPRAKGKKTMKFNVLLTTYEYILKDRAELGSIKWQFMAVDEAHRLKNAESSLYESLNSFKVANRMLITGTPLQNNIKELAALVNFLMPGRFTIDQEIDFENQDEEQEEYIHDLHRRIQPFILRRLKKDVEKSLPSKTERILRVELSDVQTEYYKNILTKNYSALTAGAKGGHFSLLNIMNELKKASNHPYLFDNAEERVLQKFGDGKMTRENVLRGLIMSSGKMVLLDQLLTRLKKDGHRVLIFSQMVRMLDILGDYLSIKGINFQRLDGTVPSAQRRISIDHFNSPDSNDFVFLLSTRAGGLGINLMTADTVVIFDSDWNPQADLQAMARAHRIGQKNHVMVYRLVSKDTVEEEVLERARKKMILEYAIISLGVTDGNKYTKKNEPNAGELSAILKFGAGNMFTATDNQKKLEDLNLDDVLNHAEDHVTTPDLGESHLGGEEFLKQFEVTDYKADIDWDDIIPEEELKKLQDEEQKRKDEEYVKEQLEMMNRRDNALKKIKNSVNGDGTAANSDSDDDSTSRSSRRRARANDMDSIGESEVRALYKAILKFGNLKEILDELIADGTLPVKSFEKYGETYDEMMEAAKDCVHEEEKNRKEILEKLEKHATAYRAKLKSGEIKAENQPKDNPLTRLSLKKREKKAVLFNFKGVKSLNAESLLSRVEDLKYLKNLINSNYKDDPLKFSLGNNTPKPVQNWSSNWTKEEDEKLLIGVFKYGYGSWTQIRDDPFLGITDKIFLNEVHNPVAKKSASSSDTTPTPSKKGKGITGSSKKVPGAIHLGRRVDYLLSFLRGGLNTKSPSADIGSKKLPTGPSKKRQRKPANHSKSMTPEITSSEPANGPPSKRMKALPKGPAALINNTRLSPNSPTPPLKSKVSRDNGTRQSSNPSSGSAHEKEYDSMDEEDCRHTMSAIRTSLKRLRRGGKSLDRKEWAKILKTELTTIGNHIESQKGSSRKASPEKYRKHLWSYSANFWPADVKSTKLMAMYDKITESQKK

Sialic acid-binding Ig-like lectin 9 (Homo sapiens), sequence (Q9Y336 whole entry): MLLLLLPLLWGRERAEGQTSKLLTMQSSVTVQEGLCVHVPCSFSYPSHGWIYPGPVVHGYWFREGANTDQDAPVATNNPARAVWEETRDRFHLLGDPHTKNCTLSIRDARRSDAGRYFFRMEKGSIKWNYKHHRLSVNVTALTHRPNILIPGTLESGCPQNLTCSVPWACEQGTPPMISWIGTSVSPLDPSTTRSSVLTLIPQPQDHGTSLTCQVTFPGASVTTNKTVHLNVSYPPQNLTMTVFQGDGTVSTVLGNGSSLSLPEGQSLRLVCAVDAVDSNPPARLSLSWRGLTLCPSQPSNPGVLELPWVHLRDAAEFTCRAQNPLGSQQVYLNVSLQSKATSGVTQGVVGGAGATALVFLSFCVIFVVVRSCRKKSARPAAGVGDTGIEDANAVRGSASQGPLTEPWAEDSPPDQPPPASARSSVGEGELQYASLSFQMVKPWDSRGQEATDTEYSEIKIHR
Protein translocase subunit SecA (Escherichia coli (strain K12)), sequence (P10408 whole entry): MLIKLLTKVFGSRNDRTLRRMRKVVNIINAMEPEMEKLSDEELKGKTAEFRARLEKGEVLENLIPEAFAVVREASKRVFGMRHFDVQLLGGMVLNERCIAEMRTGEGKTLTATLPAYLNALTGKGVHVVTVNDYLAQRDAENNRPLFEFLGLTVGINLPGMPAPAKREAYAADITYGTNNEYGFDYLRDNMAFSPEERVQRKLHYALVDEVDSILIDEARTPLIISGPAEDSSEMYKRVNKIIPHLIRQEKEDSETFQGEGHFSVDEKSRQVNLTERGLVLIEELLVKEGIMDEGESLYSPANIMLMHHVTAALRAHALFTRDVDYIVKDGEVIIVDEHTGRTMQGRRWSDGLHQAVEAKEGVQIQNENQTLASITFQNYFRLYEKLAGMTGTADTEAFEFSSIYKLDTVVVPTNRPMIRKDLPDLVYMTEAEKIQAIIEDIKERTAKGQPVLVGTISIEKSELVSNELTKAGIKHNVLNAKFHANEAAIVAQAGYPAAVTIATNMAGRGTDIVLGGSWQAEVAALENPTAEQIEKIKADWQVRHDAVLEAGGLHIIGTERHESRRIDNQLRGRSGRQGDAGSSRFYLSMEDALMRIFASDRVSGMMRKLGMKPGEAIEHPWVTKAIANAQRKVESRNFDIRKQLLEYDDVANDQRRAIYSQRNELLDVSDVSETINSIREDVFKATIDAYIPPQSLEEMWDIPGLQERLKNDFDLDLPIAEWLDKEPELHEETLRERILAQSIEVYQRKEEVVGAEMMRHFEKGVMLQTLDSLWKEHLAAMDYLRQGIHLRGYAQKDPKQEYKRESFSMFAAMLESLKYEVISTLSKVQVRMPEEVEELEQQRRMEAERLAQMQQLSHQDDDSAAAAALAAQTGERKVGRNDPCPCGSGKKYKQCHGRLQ

SMILES	Percent Effect [1] [%]	Percent Effect [2] [%]	Percent Effect [3] [%]	Percent Effect [4] [%]	Percent Effect (Trypanosoma cruzi) [%]	Percent Effect [5] [%]	Percent Effect [6] [%]	Percent Effect (Homo sapiens) [%]	Percent Effect [7] [%]	Percent Effect [8] [%]	Percent Effect [9] [%]
CC(C(=O)N1CCCN(c2ncccc2C#N)CC1)n1ccnc1 (stereo not given)	-2.42	21.1	0.0866	-9.53	5.13	-1.08	7.19	14	10.3	18.5	-9.73
CCn1cnnc1CNC(=O)N1CCN(c2nc(C)c(C)s2)CC1	-8.34	10.4	-7.32	12.2	4.68	-4.27	0.676	-2.89	5.83	19.5	-9.23
Cc1cc(N2CCC3(CCC(=O)N(CC4CC4)C3)CC2)nc(N)n1	-4.29	5.41	-2.2	5.16	-0.88	-1.74	8.15	7.43	9.68	8.64	-3.15
CCc1noc(C(C)N(C)CC(=O)Nc2c(C)cccc2C)n1 (stereo not given)	1.06	11	6.59	4.7	4.31	16.8	8.7	-3.6	4.3	15	-7.1
CCOC(=O)N1CCN(C(=O)CCn2ccc3c(OC)cccc32)CC1	-0.914	0	-4.91	2.66	-6.91	-10.7	15.8	35	2.13	-2.6	-1.25
CN1CCN(C(=O)c2ccc(=O)n(C)c2)c2ccccc21	-6.34	18.9	-11	20.6	3.25	-0.554	2.51	6.73	16.8	25.6	-6.38
CCc1ccccc1CN1CC[C@@H](NC(=O)c2cccnc2)[C@H](O)C1	-2.67	1.39	-0.714	6.65	8.26	0	12.8	-21.1	3.16	10.3	-3.67
CCc1cnc2c(c1NCc1ccncc1)c(=O)n(C)c(=O)n2C	0.985	8.22	-0.992	-0.488	-4.5	5	13.1	14.7	6.45	10	-4.37
COc1cnc(C2(O)CCN(C(=O)c3cccnc3)CC2)c(OC)n1	-4.3	4.05	11.7	7.31	-1.78	-0.696	-0.156	-1.41	5.38	6.49	-4.19
OCC1CCCN1c1cc(NCCNc2ccccn2)ncn1 (stereo not given)	-3.44	5.48	-4.46	-5.01	1.18	3.64	20.4	22.1	2.15	10	-7.12
Cc1cc(C)n(Cc2ccc(C(=O)NCCN3CCOCC3)cc2)n1	-1.98	4.17	-0.277	-1.95	6.32	-0.442	19.6	5.69	7.37	7.69	-6.36
CN1CCN(c2ncc3c(=O)n(-c4cccc(F)c4)c(=O)[nH]c3n2)CC1	0.451	13.2	0.333	-0.649	-1.27	7.1	18.9	-9.16	4.25	10.4	92.2
CCC(NC(=O)C1CCN(S(=O)(=O)N(C)C)CC1)c1ccc(C)c(C)c1 (stereo not given)	0.26	0	0.886	1.28	-2.46	19.3	8.82	-10.2	-2.15	1.24	-0.385
COc1cccc(N2CCN(C(=O)[C@H](O)C3CCCCC3)CC2=O)c1	-1.35	5.41	2.95	1.44	2.32	2.38	21	3.62	8.99	17.1	-2.64
CC(C)Cc1noc(CN2CCOCC2)n1	-1.04	7.89	-1.16	2.11	2.07	1.15	15.7	-19.8	5.39	12.2	-7.16
CC(=O)c1cccc(OCCCC(=O)N(C)Cc2cccc(O)c2)c1	-2.9	2.7	5.1	4.56	0.193	4.29	3.28	8.19	-0.529	0	-3.66
Cc1ccc(CN2CCCn3nnc(COCC4CC4)c3C2)s1	0.823	16	9.89	-6.88	-2.76	-11	6.96	12.7	5.32	11.5	-3.12
Cc1cc(=O)n(CC(=O)NCC2CCCO2)c(-c2ccc(F)cc2)n1 (stereo not given)	-8.1	0	1.45	-2.38	-3.83	2.76	7.49	22.5	-1.07	-3.7	3.12
Cc1cc2nc(SCC(=O)N3CCCC3)n(C(C)C)c(=O)c2[nH]1	-2.21	21.1	-3.68	-13.3	2.63	-1.18	19.5	17.9	1.06	10.4	-6.22
O=C(CCn1cccn1)N1C[C@@H]2CC[C@H](C1)N(Cc1ccccn1)C2=O	-3.32	5.41	-4.57	4.2	2.51	0.476	1.72	3.77	5.82	14.6	-3.35
